The values that follow come from PubChem BioAssay (Tox21).

The nature of the assay: p53 small molecule agonists, cell-based qHTS assay with rat liver microsomes (AID 1963578). A digest of the protocol:
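Fluorescence from a beta-lactamase reporter under a p53 response element was measured after cells had been incubated 16 h at 37 C with test compound and rat liver microsomes plus NADPH (0.5 mg/mL final each).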
A general note: In qHTS, concentration-response curves come from the screen itself.

Inconclusive results are not listed. Where a call stands in place of a potency, no number is given. Unmarked numbers belong to inactive results. Calls of active or inactive are those of the source. The call rests on the fitted dose curve.

Turning to `C=CC(=O)OCCOC1C2CCC1C1CC=CC12` (stereo unspecified), the activation is -1.33% [at 13.6 µM].

As to `CCC(C(=O)OCCOCCN(CC)CC)c1ccccc1` (stereo unspecified), the Potency result is “inactive”.

Regarding `O=C(O)c1ccco1`, the Potency result is “inactive”.

As for `C=CC(C)(O)CC/C=C(\C)CCC=C(C)C` (stereo unspecified), the Potency entry was “inactive”.

As to `O=C(O)[C@H](O)[C@@H](O)[C@H](O[C@@H]1O[C@H](CO)[C@H](O)[C@H](O)[C@H]1O)[C@H](O)CO`, the Potency result was “inactive”.

In the case of `COC(=O)Cc1cccc2ccccc12`, the Potency result is “inactive”.

Take `C[N+](C)(C)CC[N+]1(C)Cc2c(Cl)c(Cl)c(Cl)c(Cl)c2C1`: the Potency result was “inactive”.

`COC(=O)c1cc(Cl)c(NC(C)=O)cc1OC`: the Potency entry is “inactive”.

`Cl/C(=C\n1cncn1)c1ccc(Cl)cc1Cl`: the Potency result was “inactive”.

Turning to `COC(=O)N[C@H](C(=O)N[C@@H](Cc1ccccc1)[C@@H](O)CN(Cc1ccc(-c2ccccn2)cc1)NC(=O)[C@@H](NC(=O)OC)C(C)(C)C)C(C)(C)C`, the Potency result is “inactive”.

Consider `c1ccc(SCCSc2ccccc2)cc1`, for which the Potency entry was “inactive”.

In the case of `C=Cc1ccccn1`, the Potency entry is “inactive”.

For the molecule `CC(=O)c1ccc2c(c1)CCCC2`, the Potency result is “inactive”.

For the molecule `COc1ccc(C)cc1`, the Potency result was “inactive”.

Regarding `C=C(C)C(=O)OCCC[Si](Cl)(Cl)Cl`, the Potency result is “inactive”.

For the molecule `COc1ccc2cccc(CCNC(C)=O)c2c1`, the Potency entry was “inactive”.

On to `CC(C)OC=O`, for which the Potency result was “inactive”.

On to `CC[C@H]1CN2CCc3cc(OC)c(OC)cc3[C@@H]2C[C@@H]1C[C@H]1NCCc2cc(OC)c(OC)cc21`, for which the Potency result was “inactive”.

Regarding `CCCCCCC1(C)CCC(=O)O1` (stereo unspecified), the Potency result is “inactive”.

As to `CCC1COC(=O)O1` (stereo unspecified), the Potency result is “inactive”.

As for `CN(C)C(=S)SC(=S)N(C)C`, the Potency entry was “inactive”.

Turning to `O=C1OC(=O)c2c(Cl)c(Cl)c(Cl)c(Cl)c21`, the Potency entry was “inactive”.

On to `N=C(N)c1ccccc1`, for which the Potency result is “inactive”.

`Cc1occc1SSc1ccoc1C`: the Potency result was “inactive”.

In the case of `SCCSCCS`, the Potency entry was “inactive”.

For the molecule `CC(=O)OCCCc1ccccc1`, the Potency entry is “inactive”.

Take `Nc1nnnn1-c1ccccc1`: the Potency result was “inactive”.

`CCCCCC(CC)OC(=O)CCCOc1ccc(Cl)cc1Cl` (stereo unspecified): the Potency entry was “inactive”.

As for `OCC(CO)N[C@H]1C[C@](O)(CO)[C@@H](O)[C@H](O)[C@H]1O`, the Potency entry is “inactive”.

Regarding `CCCCOCCCC`, the Potency result is “inactive”.

As for `Cc1ccc(Nc2ccc(O)c3c2C(=O)c2ccccc2C3=O)cc1`, the Potency result was “inactive”.

In the case of `Cn1ccnc1`, the Potency entry was “inactive”.

`Nc1cc(C(Cl)=C(Cl)Cl)c(S(N)(=O)=O)cc1S(N)(=O)=O`: the Potency entry was “inactive”.

In the case of `O=C1NC(=O)[C@@]2(CCOc3ccc(F)cc32)N1`, the Potency result is “inactive”.

With `C[Si](C)O[Si](C)(C)O[Si](C)(C)O[Si](C)C`, the Potency result is “inactive”.

Turning to `COCCOCCOCCOCCOC`, the Potency result is “inactive”.

Regarding `CC(C)(C)NCCO`, the Potency entry was “inactive”.

Consider `C1CSCCS1`, for which the Potency entry was “inactive”.

For the molecule `CC(C)(C)c1ccc(O)c(C(C)(C)C)c1`, the Potency entry was “inactive”.

Regarding `CC(=N\O)/C(C)=N/O`, the Potency entry was “inactive”.

As for `CC(=O)N(c1onc(C)c1C)S(=O)(=O)c1ccc(N)cc1`, the Potency entry is “inactive”.

On to `CC(=O)c1ccc(O)c(C(N)=O)c1`, for which the Potency result was “inactive”.

On to `CC(C)(C)c1ccc(C=O)cc1`, for which the Potency result is “inactive”.

On to `Oc1ccc(Sc2ccc(O)cc2)cc1`, for which the Potency result was “inactive”.

In the case of `COc1ccc(C(=O)NCc2ccc(OCCN(C)C)cc2)cc1OC`, the Potency result is “inactive”.

For the molecule `Cc1cc(O)c(Cl)cc1C`, the Potency result is “inactive”.

As for `Cc1ccccc1C(=O)N1CC/C(=N\OS(=O)(=O)O)c2ccc(Cl)cc21`, the Potency entry was “inactive”.

Regarding `CC(CO)CO`, the Potency entry is “inactive”.

On to `[Cl][Eu]([Cl])[Cl]`, for which the Potency entry was “inactive”.

For the molecule `CC1=CC[C@@H](C(C)(C)O)CC1`, the Potency entry is “inactive”.

`CC(C)(C)OC(=O)c1cccc(N)c1`: the Potency entry was “inactive”.
